Source: PubChem (National Center for Advancing Translational Sciences (NCATS))
B2AR arrestin = qHTS assay of beta-arrestin-biased ligands of beta2-adrenergic receptor. beta-arrestin recruitment to beta2AR, cell-based reporter. Beta-2 adrenergic receptor (Homo sapiens), P07550. 330,000 compounds, 0.02% hits. AID 492947, 2010. Potency, µM (titrated, usually from 46.1 µM), for inactives: at the highest dose activation, actives largely listed as activators;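 also: 0% = DMSO controls and full agonism = EC100 isoproterenol or metaproterenol; nearly all actives have a fitted effect of over 65% in size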
Mito fusion yeast = qHTS Assay for Small Molecule Inhibitors of Mitochondrial Division or Activators of Mitochondrial Fusion; 320,000 compounds, 0.23% hits; Potency, µM (doses to about 46.1 µM), for inactives: at the top dose growth rescue (activation), hits mostly activators; S. cerevisiae fusion-defective mutant growth rescue, CellTiterGlo 48 h; also: % of control where 0% means no effect; nearly all actives have a fitted effect of over 45% in size
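Yeast fusion mutant, YPEG (non-fermentable carbon), compound, 48 h at 37C non-permissive; CellTiterGlo added, 10 min RT, luminescence read. Rescued growth = division inhibition.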
BRCA1 expr act = qHTS Assay to Identify Small Molecule Activators of BRCA1 Expression. MCF7-BRCA1-FFLuc reporter, luminescence, 48 h; response scale: scaled: vehicle 0%, 10 µM genistein 100%. 380,000 compounds, 1.1% hits. Potency, µM (series often up to 46.1 µM), for the others: at the top dose activation, usual class: activators. AID 624202, 2012; also: nearly all actives have a fitted effect of over 80% in size
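Compounds are tested at multiple concentrations on MCF7 BRCA1-luciferase reporter cells seeded at 2000 per well; after 48 h, a single luminescence end-point is taken and curves fitted to the normalized data.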
ERG Ets-DNA blk = qHTS for Small Molecule Inhibitors of the ERG Ets/DNA interaction. Potency, µM (top dose mostly 76.9 µM), for inactives: at the highest dose FP activity, negative = inhibition, hits mostly inhibitors. AID 624246, 2012. Transcriptional regulator ERG (Homo sapiens), P11308. fluorescence polarization, His-ERG Ets domain / labelled DNA. 370,000 compounds, 0.028% hits; active = well fitted inhibition curve with a large enough effect in the polarisation, with a control signal flat; inconclusive = small, poorly fitted or top-dose-only effect, or effect the other way, or a change in a side signal; inactive = no such curve, though single readings can be large or run the other way; the % refers to the polarisation;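 also: polarization taken with two DNA probes labelled with fluorescein and Texas red; % of control where 0% means no effect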
Target sequence (P11308 whole entry, looked up, the tested form may be a part): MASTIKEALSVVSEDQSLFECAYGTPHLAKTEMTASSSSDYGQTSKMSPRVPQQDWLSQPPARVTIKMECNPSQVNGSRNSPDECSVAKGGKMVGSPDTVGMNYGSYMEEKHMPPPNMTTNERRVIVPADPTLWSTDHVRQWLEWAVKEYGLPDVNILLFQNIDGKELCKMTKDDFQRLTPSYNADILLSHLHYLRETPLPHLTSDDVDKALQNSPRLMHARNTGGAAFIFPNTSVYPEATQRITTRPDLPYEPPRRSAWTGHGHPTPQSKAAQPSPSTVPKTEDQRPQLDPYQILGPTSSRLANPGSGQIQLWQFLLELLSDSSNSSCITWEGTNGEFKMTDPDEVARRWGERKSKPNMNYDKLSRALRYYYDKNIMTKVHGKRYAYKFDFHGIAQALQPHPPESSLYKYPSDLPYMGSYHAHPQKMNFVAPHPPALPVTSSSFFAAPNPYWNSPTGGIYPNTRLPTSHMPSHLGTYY
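His-tagged ERG Ets domain (1 uM in the protein solution; 300mM KCl, 50mM Tris-HCl, 1mM EDTA, 1mM DTT, pH 7.5) received compound, then a probe mix of 5 nM fluorescein-DNA and 100nM Texas-615-DNA. Fluorescence polarization was read for both dyes.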
Numbers without * were called inactive; ? = inconclusive; · = not tested or not shown; ! = not confirmed by another sample; [ ] = dose if it differs, or a comment. Compounds with a hit are over-represented: about 1.2% of the library has one in this group of screens. Unless noted, calls follow the shape of the dose curve; as a rule, active = well fitted curve in the direction sought with a large enough effect; inconclusive = small, poorly fitted or top-dose-only effect, or another doubt; inactive = no such curve, though single readings can be large; an effect the other way counts as inactive or inconclusive. Potency is read from the fitted curve at half-maximal effect.

SMILES | B2AR arrestin | Mito fusion yeast | BRCA1 expr act | ERG Ets-DNA blk
c1ccc(-c2cc3nc(NCc4cccs4)ccn3n2)cc1 | · | · | 1% | ·
CC(=O)C1=C(O)C(=O)N(Cc2cccnc2)C1c1ccc(C(C)C)cc1 (stereo not drawn) | -1% | 4.5µM* | 0% | -3%
COCC(=O)n1nc(-c2ccc(Cl)cc2)nc1NCc1ccc(F)cc1 | 0% | -20% | -43% | 1%
O=C(CSc1nc2ccccc2[nH]1)c1ccccc1F | 3% | -7% | 2µM* | 3%
Cc1ccc(C(C)C)c(OC(C)C(=O)NCC2(N(C)C)CCCCC2)c1 (stereo not drawn) | · | · | 3% | -6%
C=CCSC1=NNC(c2ccc(C(C)(C)C)cc2)=NN1 | 1% | 0% | 7.1µM* | -6%
O=C(CSc1nc2c([nH]c3ccccc32)c(=O)n1-c1ccccc1F)Nc1ccccc1C(F)(F)F | · | · | · | 4%
CCc1nc2nc(C)cc(Nc3cc(Cl)ccc3C)n2n1 | · | · | · | -1%
COc1ccc(CCNC(=O)CN2C(=O)COc3ccc(C)cc32)cc1OC | · | · | 0% | 1%
O=C(CNC(=O)c1ccc(Br)cc1)Nc1ccc2c(c1)CCC2 | -1% | · | -11% | 6%[15.4 µM]
O=C(NCc1cccs1)c1cc(-c2ccccc2)nc2ccccc12 | 0% | ? | -22% | 8%
CC(=O)OCC(=O)C1CCC2C3CC=C4CC(O)CCC4(C)C3CCC12C (stereo not drawn) | 0% | 3.2µM* | 5% | -7%
C=CCn1c(NC(=O)c2ccc(Br)o2)c(S(=O)(=O)c2ccccc2)c2nc3ccccc3nc21 | 0% | 11µM* | 0% | -5%
CCOC(=O)c1c(C)[nH]c(/C(C)=N/NC(=O)c2cccnc2)c1C | · | · | 31% | ·
COc1ccc(C(=O)NCC2OCCc3ccccc32)c(O)c1 (stereo not drawn) | -1% | 14% | 11µM* | -5%
CCOc1ccc(CCNC(=O)c2cc3c(=O)oc4ccc(C)cc4c3s2)cc1OCC | · | · | 12% | 1%
CCOc1ccc(NS(=O)(=O)c2cc(C(=O)N3CCCC3)ccc2Cl)cc1 | 6% | 6% | -16% | -10%
O=C(CC1C(=O)N(c2ccccc2)C(=O)N1Cc1ccc2c(c1)OCO2)Nc1ccccc1 (stereo not drawn) | · | · | · | -4%
CC(=NNc1ccc([N+](=O)[O-])cn1)c1ccccc1 | · | · | 10µM* | 1%
CC(C)Oc1ccc(C(=O)NC2(C(F)(F)F)NC(=O)N(CCCc3ccccc3)C2=O)cc1 (stereo not drawn) | 3% | 20µM* | -57% | 5%
COC(=O)c1cc(-c2ccc(C)cc2)n[nH]1 | -1% | 4% | 10µM* | -13%
COc1ccc(NS(=O)(=O)c2cccc(-c3nnc(-c4ccccc4)o3)c2)cc1 | 0% | 13µM* | -10% | 4%
O=C(c1ccc(COc2ccc(Cl)cc2)cc1)N1CCCCC1 | 0% | 3% | 3.2µM* | -2%
N#Cc1nc(N(c2ccccc2)c2ccccc2)nc(-n2cccc2)n1 | · | · | 16% | ·
CC(=O)c1ccc(N2CCN(C(=O)C3CCN(S(=O)(=O)c4ccc(Br)s4)CC3)CC2)cc1 | · | · | · | 1%
SMILES | B2AR arrestin | Mito fusion yeast | BRCA1 expr act | ERG Ets-DNA blk
Cc1nc2cc(Nc3nnc(-c4ccccc4)c4ccccc34)ccc2n1C | -1% | 0% | 4.5µM* | ·
O=C1CCC(C(=O)Nc2ccc(Cl)cc2)N1 (stereo not drawn) | 0% | 1% | -3% | 0%
O=C(COCc1cc(-c2ccco2)on1)Nc1ccc(OC(F)(F)F)cc1 | · | · | · | -1%
Cc1ccc(NC(=O)CCN2C(=O)C3CCCCC3C2=O)c(O)c1 (stereo not drawn) | 0% | -5% | -7% | -5%
O=C(Nc1nnc(-c2cccs2)o1)c1cc(-c2ccccc2)nc2ccccc12 | 0% | 13µM* | -57% | -2%
CC1=NN(C(N)=S)C(=O)C1N=Nc1cccc(C)c1 (stereo not drawn) | 1.3µM* | -38% | 11% | -6%
COc1ccc2oc(=O)c(C(=O)Nc3cccc(C)c3)cc2c1 | -1% | 2% | 3.2µM* | 6%
COc1ccc(-c2nc3scc(CCNS(=O)(=O)c4ccc(F)cc4C)n3n2)cc1 | · | · | · | -6%
CCC(=O)Oc1ccc(NC(=O)c2ccco2)cc1 | 0% | 0% | 67% | 18%
C/C(=N\Nc1nncc2ccccc12)c1ccc(O)cc1 | 0% | 4% | ? | -6%
CC(=O)c1ccc2c(c1)C1C=CCC1C(c1cc3c(cc1Br)OCO3)N2 (stereo not drawn) | 0% | 13µM* | -46% | -3%
O=C(c1ccc([N+](=O)[O-])o1)N1CCN(c2nc3c(F)cc(F)cc3s2)CC1 | 0% | ? | -86% | 13%
Cc1ccc2c(c1)sc1nc(=O)n(-c3cccc(Cl)c3)c(=O)n12 | 0% | 7% | 1.4µM* | 2%
Cn1c(SCc2ccccc2F)nc2cccnc21 | -1% | -2% | 6.3µM* | -12%
CC(=O)N1N=C(c2ccc(C)cc2)OC1c1ccc(Br)cc1 (stereo not drawn) | -1% | 2% | 13µM* | -3%
Brc1ccc(CNc2ccc3ncccc3c2)cc1 | -1% | -27% | 8.9µM* | -4%
CCCCCn1cnc2sc(-c3ccccc3)cc2c1=O | -1% | 5% | 5µM* | -7%
CN(C)C(=O)COc1ccccc1C(=O)OCC(=O)Nc1ccc(Oc2ccc(Br)cc2)cc1 | · | · | 11% | ·
O=S(=O)(c1ccc2c(c1)OCO2)N1CCN(c2nnnn2-c2ccccc2)CC1 | 0% | 5µM* | -1% | -8%
O=C(CCCc1ccccc1)c1ccc2c(c1)OCCO2 | 0% | 2% | -78% | -6%
CCN(C(=O)CSc1nc(-c2ccc(C(C)C)cc2)no1)c1cccc(C)c1 | · | · | · | 3%
CCn1c(=O)c2cc(C(=O)Nc3cc(C)c(Cl)cc3OC)sc2c2ccccc21 | · | · | 6% | -9%
c1ccc(OCCOc2ncnc3ccccc23)cc1 | 0% | 0% | 10µM* | -5%
N#C/C(=C\c1cccs1)C(=O)NCc1ccccc1 | -1% | -4% | -10% | 12%
CCCn1nnc(NC(=O)c2ccc(Cl)cc2Cl)n1 | 0% | 2% | 2.5µM* | -6%
SMILES | B2AR arrestin | Mito fusion yeast | BRCA1 expr act | ERG Ets-DNA blk
Clc1ccccc1C(c1ccccc1)(c1ccccc1)n1ccnc1 | 0% | 0.52µM*! | -35% | -8%
Clc1ccc(C=NN2CCCCCC2)cc1 | · | · | 10µM* | 5%
O=C(/C=C/c1ccccc1Cl)NCc1cccs1 | -1% | ? | 4µM* | ·
Clc1cccc(-n2cc(-c3ccccc3)c3c(N4CCCCC4)ncnc32)c1 | · | · | · | 0%
O=C(CSc1nc2ccccc2c(=O)n1-c1ccc(F)cc1)Nc1ccc(N2CCOCC2)cc1 | -3% | -3% | -16% | 9%
Cn1c2ccccc2c(=O)c2cc(NCCCN3CCOCC3)ccc21 | -1% | · | ? | 10%
Cc1ccc2ccc3cc(C(=O)Nc4ccc(C)c(F)c4)nc3c2[nH]1 | · | · | 0% | 1%
CCOc1ccc(C(=O)/C=C/c2ccc(SC)cc2)cc1 | 0% | -2% | 13% | -1%
CCOc1ccccc1NC(=O)c1c(NC(=O)Cc2ccc(OC)cc2)sc2c1CCC2 | · | · | · | 2%
O=C(Nc1cccc(F)c1)Nc1ccc2c(c1)CCC2 | -1% | 1% | 2µM* | 5%
COc1cccc(OCc2cc(C(=O)NCc3ccccn3)no2)c1 | 0% | -1% | 13µM* | 0%
